Results on 85 molecules are retold here after PubChem BioAssay AID1851 (National Center for Advancing Translational Sciences (NCATS), 2009).

Out of some 16,000 compounds screened, about 5,800 (36%) were called active. Another 23% or so got no clear call; they are omitted. The list shows a part of the results. Values without a mark were called inactive. The call rests on the fitted dose curve; in most records, active means well fitted curve in the direction sought with a large enough effect; inconclusive means small, poorly fitted or top-dose-only effect, or effect the other way; inactive means no such curve, though single readings can be large or run the other way.
On the % scale 0 is the no-effect control and ±100 the full control effect.

Cytochrome P450 2C19 (Homo sapiens), sequence (P33261 whole entry, looked up): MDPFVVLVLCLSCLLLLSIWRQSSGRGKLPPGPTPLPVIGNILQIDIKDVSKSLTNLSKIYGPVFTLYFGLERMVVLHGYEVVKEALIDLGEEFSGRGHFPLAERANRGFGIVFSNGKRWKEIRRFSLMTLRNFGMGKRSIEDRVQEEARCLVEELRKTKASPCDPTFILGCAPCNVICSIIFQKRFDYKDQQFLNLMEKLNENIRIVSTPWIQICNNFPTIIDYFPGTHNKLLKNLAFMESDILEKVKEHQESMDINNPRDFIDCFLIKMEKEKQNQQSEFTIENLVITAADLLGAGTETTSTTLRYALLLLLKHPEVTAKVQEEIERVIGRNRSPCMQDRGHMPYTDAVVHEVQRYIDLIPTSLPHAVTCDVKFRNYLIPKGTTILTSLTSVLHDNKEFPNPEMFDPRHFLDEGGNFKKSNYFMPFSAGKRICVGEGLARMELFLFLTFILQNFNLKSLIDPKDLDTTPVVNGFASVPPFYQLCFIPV

The experiment concerns the target Cytochrome P450 2C19 (Homo sapiens) (UniProt P33261). Briefly: Cytochrome panel assay with activity outcomes. Particulars: recombinant CYP, pro-luciferin dealkylation, luminescence, p450-cyp2c19; series mostly up to 57.1 µM; activity, negative = inhibition: at the top concentration.
On to `COc1cc(/C=N/NC(N)=O)c(Br)cc1OCC(=O)Nc1ccccc1C`, for which the AC50 is 11200 nM (active).

As for `O=C1C2=C(NC(=S)NC2c2ccc(Cl)cc2)NC(c2ccc(Cl)cc2)N1c1ccc(Cl)cc1` (stereo not given), the AC50 was 2240 nM (active).

With `COc1ccc(-n2nnnc2-c2cn(C)nc2C(F)(F)F)cc1`, the AC50 was 2240 nM (active).

As to `CN(C(=O)c1cnc(N2CCN(c3ncccn3)CC2)c2ccccc12)c1ccc(Cl)cc1`, the AC50 was 1580 nM (active).

For `C[C@H](N)C(=O)O`, the “activity, negative = inhibition” value was 30.8%.

As for `CCNc1ncc2nc(CCc3ccccc3)c(=O)n(Cc3cccc(OC)c3)c2n1`, the AC50 was 6310 nM (active).

With `c1ccc(CNc2ccnc(-c3cccnc3)n2)cc1`, the AC50 is 2510 nM (active).

As for `COc1cccc(Cn2c(=O)cnc3cnc(N(C)C)nc32)c1`, the AC50 was 2510 nM (active).

Regarding `O=S(=O)(O)[C@@H](c1ccccc1)[C@@H](O)c1ccccc1`, the activity, negative = inhibition is 3.73% [at 11.4 µM].

Consider `CC(=O)c1cnc2cc(C)nn2c1C`, for which the “activity, negative = inhibition” value was 16.8%.

`COc1ccc(C[C@@H]2C(=O)N[C@H](C)C(=O)N(C)[C@@H]3Cc4ccc(cc4)Oc4cc(ccc4O)C[C@H](C(=O)N[C@@H](C)C(=O)N[C@H](C)C(=O)N2C)N(C)C3=O)cc1`: the activity, negative = inhibition was 1.07% [at 11.4 µM].

Consider `NC(=O)CSc1nc2sc(-c3ccccc3)cc2c(=O)n1N`, for which the AC50 was 15800 nM (active).

For `CCC(C(=O)c1ccccc1)N(C(=O)c1ccccc1Cl)N1C(=O)C2C3C=CC(C3)C2C1=O` (stereo not given), the AC50 is 3550 nM (active).

Take `Cc1cccc(NC(=O)C2(c3ccc([N+](=O)[O-])cc3)CCCC2)c1`: the AC50 was 891 nM (active).

For `CN1CCN(CCCNC(=O)C2CCN(c3nnc(-n4cccc4)s3)CC2)CC1`, the “activity, negative = inhibition” value is -20.2%.

On to `O=[N+]([O-])c1ccc(Cl)c(-c2ccc(/C=N/c3c(-c4ccco4)nc4ccccn34)o2)c1`, for which the “activity, negative = inhibition” value was 8.08%.

Consider `Cc1c(/C=C2\SC(=O)N(CC(=O)Nc3ccc4c(c3)OCO4)C2=O)c2ccccc2n1C`, for which the AC50 was 2510 nM (active).

Regarding `COc1ccc(COC(=O)N/N=C2/C[C@@H](O)[C@@H](O)[C@@H]3[C@H]4C(=O)N(c5ccc(F)cc5F)C(=O)[C@@H]4CC[C@H]23)cc1`, the activity, negative = inhibition is 31.9% [at 11.4 µM].

Consider `CN(C)c1ncc2nc(CCc3ccccc3)c(=O)n(Cc3ccc(F)cc3)c2n1`, for which the AC50 was 794 nM (active).

For the molecule `C[C@@]12C(=O)OC(=O)[C@]1(C)[C@H]1CC[C@@H]2O1`, the activity, negative = inhibition is 20.3% [at 25.6 µM].

With `N=C1SCC(=O)N1c1nc(-c2ccccc2)cs1`, the “activity, negative = inhibition” value was -7.37%.

For the molecule `O=C(Nc1ccccc1)c1cc(-n2cnnc2)ccc1Cl`, the “activity, negative = inhibition” value is -17.8%.

On to `CN(C)N1C(N)=C(C#N)C(c2cccnc2)C2=C1CC(C)(C)CC2=O` (stereo not given), for which the “activity, negative = inhibition” value was -55.4%.

With `CCc1ccc(OCC(=O)NNC(=O)CSc2ncnc3sc(C)c(C)c23)cc1`, the AC50 was 11200 nM (active).

As to `CCC(=O)NNc1cc(=O)c2c(=O)n(C)c(=O)n(C)c2[nH]1`, the AC50 result is “inactive”.

For the molecule `CN(C)c1ncc2ncc(=O)n(Cc3cccs3)c2n1`, the AC50 was 10000 nM (active).

As for `NS(=O)(=O)c1ccc(NCc2nc3ccccc3[nH]2)cc1`, the activity, negative = inhibition was 39.2% [at 11.4 µM].

For the molecule `Cc1noc(C)c1C(=O)N1CCC2(CCN(C(=O)NC(C)C)CC2)CC1`, the “activity, negative = inhibition” value was -42%.

As to `Cn1c(CN2CCCCC2)nc2cc(NC(=O)c3ccc(Cl)cc3)ccc21`, the half-maximal activity concentration (AC50) is 28200 nM (active).

For the molecule `CN1C(=O)c2ccccc2C(C(=O)O)C1c1cn(C)c2ccccc12` (stereo not given), the “activity, negative = inhibition” value is -28.2%.

Regarding `COCC(=O)N1CCC2(CC1)CCN(c1ncccn1)CC2`, the “activity, negative = inhibition” value is 29.1%.

For the molecule `CC12CC[C@@H]3c4ccc(OP(=O)(O)O)cc4CCC3C1CCC2=O` (stereo not given in full), the activity, negative = inhibition is -12.5% [at 11.4 µM].

Consider `NCC(=O)Nc1ccc(Cl)cc1C(=O)c1ccc[nH]1`, for which the activity, negative = inhibition is -10.9% [at 11.4 µM].

Regarding `COc1cccc(Cn2c(=O)c(-c3cn(C)c4ccccc34)nc3cnc(OC)nc32)c1`, the “activity, negative = inhibition” value was -30%.

`COc1ccc(-c2nc3cnc(N4CCN(C)CC4)nc3n(Cc3ccc(F)cc3)c2=O)cc1`: the “activity, negative = inhibition” value was 10.3%.

For the molecule `Oc1ccccc1C(Sc1nc2ccccc2s1)Sc1nc2ccccc2s1`, the AC50 is 3160 nM (active).

For `Cn1c(=O)n2n(c1=O)[C@H]1[C@H](O)[C@H]3O[C@@H]3/C(=N/OC[C@@H](O)COCc3ccco3)[C@@H]1CC2`, the activity, negative = inhibition is -21.1% [at 11.4 µM].

With `Cc1cc(N)c2cc(NC(=O)Nc3ccc4nc(C)cc(N)c4c3)ccc2n1`, the activity, negative = inhibition was -6.46% [at 11.4 µM].

For `O=C(c1cc(O)c(O)c([N+](=O)[O-])c1)c1ccccc1F`, the “activity, negative = inhibition” value was -8.03%.

For `COc1cccc(Cn2c(=O)c(CCc3ccccc3)nc3cnc(OC)nc32)c1`, the AC50 was 15800 nM (active).

On to `Cc1noc(C)c1C(=O)N1CCC2(CCCN(C(=O)Nc3cccc(F)c3)C2)CC1`, for which the “activity, negative = inhibition” value is -29.5%.

Turning to `NC1(C(=O)O)CC(C(=O)O)C1` (stereo not given), the “activity, negative = inhibition” value is -15.2%.

Take `O=S(=O)(O)c1cc(N=Nc2cccc3ccccc23)c(O)c2ncccc12`: the “activity, negative = inhibition” value was -29.3% [at 11.4 µM].

Take `CCCNC(=O)OC[C@H]1O[C@@H](CCO/N=C\[C@@H](NS(=O)(=O)c2ccc(C)cc2)[C@H](C)/C=C\CC(=O)OC)C=C[C@@H]1Oc1ccc(OC)cc1`: the AC50 was 3160 nM (active).

As to `NC[C@@H]1O[C@H](c2ccccc2)Cc2c1ccc(O)c2O`, the AC50 is 1000 nM (active).

As for `CC1Cc2ccccc2N1C(=O)C1CCCCN1S(=O)(=O)c1ccccc1` (stereo not given), the AC50 is 2240 nM (active).

Take `c1cc2c(cc1C1CCCCC1)c1c3n2CCN[C@H]3CCC1`: the AC50 is 1000 nM (active).

As for `COc1ccccc1CN1CC[C@@]2(CCCN(S(C)(=O)=O)C2)C1`, the “activity, negative = inhibition” value was -26.4%.

For the molecule `Cc1ccccc1-n1c(=O)cc(N2CC(C)OC(C)C2)[nH]c1=O` (stereo not given), the “activity, negative = inhibition” value was 3.85%.

As for `N#C/C(=C\c1cc([N+](=O)[O-])c(N2CCCCC2)cc1N1CCCCC1)c1nn(-c2ccccc2)c(N)c1C#N`, the AC50 is 282 nM (active).

With `OC[C@@H]1NC[C@@H](O)[C@@H](O)[C@H]1O`, the “activity, negative = inhibition” value is 17.9%.

Consider `COc1ccccc1CNc1cc(-c2ccc(C(=O)N(C)C)cc2)ncn1`, for which the “activity, negative = inhibition” value was -35%.

As for `CCn1c(C)cc(/C=C2\SC(=O)N(CC(=O)Nc3ccc(C)c(C)c3)C2=O)c1C`, the AC50 was 1120 nM (active).

Take `COc1cccc(Cn2c(=O)c(CCc3ccccc3)nc3cnc(N(C)C)nc32)c1`: the AC50 was 794 nM (active).

`CC(C)n1cc(/C=C2/SC(=O)N(CC(=O)Nc3ccc4c(c3)OCO4)C2=O)c2ccccc21`: the AC50 was 5010 nM (active).

For the molecule `O=C(Nc1c(C(=O)N2CCCCC2)cnn1-c1ccccc1)c1ccco1`, the “activity, negative = inhibition” value is -22.6%.

`O=C(N/N=C(\c1ccccc1)c1cccnc1)C(O)(c1ccccc1)c1ccccc1`: the “activity, negative = inhibition” value is -19.4%.

Turning to `C/C(=N\Nc1nc(N)cc(Cl)n1)c1cccc([N+](=O)[O-])c1`, the “activity, negative = inhibition” value is 2.88%.

For the molecule `O[C@]1(c2ccccc2)c2ccccc2NC2=NCCN21`, the activity, negative = inhibition is 36.2% [at 11.4 µM].

Consider `CCOC(=O)C1=C(N)n2c(s/c(=C\c3ccco3)c2=O)=C(C(=O)OCC)C1c1ccco1` (stereo not given), for which the AC50 is 8910 nM (active).

Consider `Nc1nonc1-c1nc2ccccc2n1Cc1ccc(F)cc1Cl`, for which the AC50 was 79.4 nM (active).

Take `CCCCN(C)CCCNC(=O)c1ccc(N2CCCC2=O)cc1`: the “activity, negative = inhibition” value is 15.5%.

For the molecule `S=C(S)NCCN1CCNCC1`, the activity, negative = inhibition was -11.3% [at 11.4 µM].

As to `Cn1cc(/C=C2/SC(=O)N(CC(=O)Nc3ccc4c(c3)OCO4)C2=O)c2ccccc21`, the AC50 is 794 nM (active).

With `C[C@@]12CCC(=O)C=C1CC[C@@H]1[C@@H]2[C@H](O)C[C@]2(C)[C@@H]1CC[C@]2(O)C(=O)COC(=O)CCC(=O)O`, the “activity, negative = inhibition” value is 35.7%.

Turning to `Cn1c(=O)n2n(c1=O)[C@H]1[C@H](O)[C@H]3O[C@H]3C(=O)[C@H]1CC2`, the activity, negative = inhibition is 20.1% [at 11.4 µM].

For `COc1ccc(-n2c(=O)c(-c3cc(F)cc(F)c3)nc3cnc(N4CCOCC4)nc32)cc1`, the “activity, negative = inhibition” value was -21.1%.

Consider `CN(C)c1ncc2nc(CCc3ccccc3)c(=O)n(Cc3cccs3)c2n1`, for which the AC50 was 6310 nM (active).

On to `COc1c2ccoc2nc2c(OC)c(OC[C@H](O)C(C)(C)O)ccc12`, for which the “activity, negative = inhibition” value was 8.3% [at 25.6 µM].

With `Cc1cnc(CNc2cc(-c3ccccc3CN(C)C)ncn2)cn1`, the “activity, negative = inhibition” value is -5.32%.

Consider `Cc1cccc(NC(=O)C23CCC(C)(C2Br)C3(C)C)c1` (stereo not given), for which the AC50 was 4470 nM (active).

For the molecule `CC(C)=CCC/C(C)=C/CO/N=C1/C[C@@H](O)[C@@H](O)[C@@H]2[C@@H]3C(=O)N(C4CCCCC4)C(=O)[C@H]3CC[C@H]12`, the activity, negative = inhibition is -23.1% [at 11.4 µM].

For `COc1cccc(Cn2c(=O)c(-c3cccc(C#N)c3)nc3cnc(OC)nc32)c1`, the AC50 was 10000 nM (active).

With `CC(C)NC(=O)N1CCCC2(CCN(C(=O)c3cccn3C)CC2)C1`, the “activity, negative = inhibition” value was -5.61%.

`N#CC1(Nc2ccc(-c3ccc(NC4(C#N)CCCC4)cc3)cc2)CCCC1`: the activity, negative = inhibition was 4.93% [at 11.4 µM].

As for `O=C(O)CNCCc1ccccc1`, the activity, negative = inhibition is 4.74% [at 11.4 µM].

For `N[C@@H](Cc1ncccn1)C(=O)O`, the activity, negative = inhibition was 1.66% [at 11.4 µM].

Regarding `Cc1ccccc1C(C(=O)NCc1ccccc1)N(Cc1ccco1)C(=O)c1ccccn1` (stereo not given), the AC50 is 3550 nM (active).

As to `Clc1ccc(Cn2c(-c3cccnc3Cl)nc3ccccc32)c(Cl)c1`, the AC50 is 891 nM (active).

In the case of `CCN(C(=O)c1cnc(N2CCN(c3ncccn3)CC2)c2ccccc12)c1cccc(Cl)c1`, the AC50 was 251 nM (active).

As to `Cc1nc2sccc2c(=O)n1-c1cccc(Cl)c1`, the AC50 was 794 nM (active).

As for `c1ccc2sc(SCSc3nc4ccccc4s3)nc2c1`, the AC50 is 1260 nM (active).

On to `COC(=O)C/C=C\[C@@H](C)[C@@H](/C=N\OC[C@@H]1O[C@H](c2ccccc2)C=C[C@@H]1Oc1ccc(OC)cc1)NS(=O)(=O)c1ccc(C)cc1`, for which the AC50 is 398 nM (active).

`N#CCCn1c(=O)c(-c2ccc(F)cc2)nc2cnc(N3CCOCC3)nc21`: the “activity, negative = inhibition” value was -26%.

For the molecule `O=C(CSc1nc(-c2ccccc2)nc2ccccc12)Nc1nccs1`, the “activity, negative = inhibition” value is -22.4%.
